This is part of a sample that, as a whole, favours compounds with a hit. Of some 79,000 tested, about 15% had one in any assay. Active and inactive are the calls of the source. Rule as the data show it: active = growth inhibition above about 70%; inactive = the rest.
Experiments:
[1] = NCI Yeast Anticancer Drug Screen. Data for the rad52 strain (AID 147);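 also: 0% = growth of vehicle-treated control cultures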; details: S. cerevisiae rad52 mutant growth inhibition, active compounds read high
Method in brief: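 The repair-mutant yeast strain was incubated with compounds, then growth was read and inhibition derived relative to vehicle.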

[2] = NCI Yeast Anticancer Drug Screen. Data for the wt1 strain (AID 149);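 also: 0% = growth of vehicle-treated wt1 cultures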; details: S. cerevisiae wt1 strain (SPY 50644) growth inhibition, active compounds read high
Method in brief: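 Yeast wt1 strain exposed to compounds; growth inhibition measured relative to vehicle-treated controls.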

[3] = NCI Yeast Anticancer Drug Screen. Data for the rad50EPP+ strain (AID 151);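 also: 0% = growth of vehicle-treated control cultures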; details: S. cerevisiae rad50 mutant strain, active compounds read high
Method in brief: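 Vehicle-normalised growth inhibition; rad50EPP+ yeast strain, altered in DNA damage repair, compound-treated.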

[4] = NCI Yeast Anticancer Drug Screen. Data for the rad50 strain (AID 155);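 also: 0% = growth of vehicle-only cultures of the same strain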; details: S. cerevisiae rad50 strain growth inhibition, active compounds read high
Method in brief: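 Yeast carrying a defined DNA repair defect were exposed to test compounds, and growth was compared with vehicle-treated controls to give percent inhibition.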

[5] = NCI Yeast Anticancer Drug Screen. Data for the mec2-1 strain (AID 157); details: S. cerevisiae mec2-1 strain, active compounds read high
Method in brief: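 Mutant yeast (mec2-1) grown with compound; growth inhibition relative to vehicle control reported.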

[6] = NCI Yeast Anticancer Drug Screen. Data for the sgs1 mgt1 strain (AID 161);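 also: 0% = growth of cultures given vehicle only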; details: S. cerevisiae sgs1 mgt1 strain, active compounds read high
Method in brief: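 Percent growth inhibition was derived by comparing compound-exposed mutant yeast with vehicle-exposed cultures. The strain carries alterations in DNA damage repair.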

[7] = NCI Yeast Anticancer Drug Screen. Data for the CLN2oe strain (AID 163);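 also: 0% = growth of vehicle-only control cultures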; details: S. cerevisiae CLN2oe strain, active compounds read high
Method in brief: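 Compounds are applied to yeast harbouring a defined cell-cycle control change; reduced growth compared with vehicle-treated controls gives the value.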

[8] = NCI Yeast Anticancer Drug Screen. Data for the cln2 rad14 strain (AID 165);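 also: 0% = growth equal to vehicle treated cultures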; details: S. cerevisiae cln2 rad14 strain, active compounds read high
Method in brief: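 Readout is yeast growth inhibition versus vehicle-treated controls, using a strain with cln2 and rad14 alterations exposed to compound.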

[9] = NCI Yeast Anticancer Drug Screen. Data for the bub3 strain (AID 167); details: S. cerevisiae bub3 mutant strain, active compounds read high
Method in brief: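 Compounds were applied to a genetically altered yeast strain carrying a cell-cycle control defect. Growth inhibition was scored against vehicle-treated controls.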

[10] = NCI Yeast Anticancer Drug Screen. Data for the wt2 strain (AID 169);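 also: 0% = growth of vehicle-treated yeast cultures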; details: S. cerevisiae wt2 strain growth inhibition, active compounds read high
Method in brief: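 Against vehicle-treated controls, the growth of yeast exposed to each compound was compared, and the inhibition was recorded.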

[11] = NCI Yeast Anticancer Drug Screen. Data for the mlh1 strain (AID 171);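 also: 0% = growth of vehicle-treated control cultures of the same strain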; details: S. cerevisiae mlh1 strain growth inhibition, active compounds read high
Method in brief: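 Measured: yeast growth. Reference: vehicle-treated controls. Organism: strain with a defined alteration affecting DNA damage repair or cell cycle control, treated with compound.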

[12] = NCI Yeast Anticancer Drug Screen. Data for the sgs1 strain (AID 173);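 also: 0% = growth of vehicle-only control cultures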; details: S. cerevisiae sgs1 mutant, active compounds read high
Method in brief: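 Each compound was added to cultures of the altered yeast strain. Growth was recorded, and inhibition was derived by comparison with vehicle controls.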

[13] = NCI Yeast Anticancer Drug Screen. Data for the mlh1 rad18 strain (AID 175); details: S. cerevisiae mlh1 rad18 strain growth inhibition, active compounds read high
Method in brief: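 Genetically defined yeast (DNA repair-deficient) exposed to compounds; growth inhibition determined relative to vehicle.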

[14] = NCI Yeast Anticancer Drug Screen. Data for the rad18 strain (AID 177); details: S. cerevisiae rad18 mutant growth inhibition, active compounds read high
Method in brief: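 Vehicle-treated cultures served as the baseline for scoring compound-induced growth inhibition in DNA-repair-mutant yeast.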

[15] = NCI Yeast Anticancer Drug Screen. Data for the rad14 strain (AID 159);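 also: 0% = growth of vehicle-treated control cultures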; details: S. cerevisiae rad14 strain growth inhibition, active compounds read high
Method in brief: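 Yeast cells carrying a defined DNA-repair defect were exposed to compounds, and growth inhibition was calculated relative to vehicle-treated control cultures.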

[16] = at 5.0 µM (retest, dose inferred, filed as 0.5)
[17] = at 50.0 µM (retest, dose inferred, filed as 5.0)

Measured: growth inhibition

Cc1ccc(SSc2ccc(C)cc2[N+](=O)[O-])c([N+](=O)[O-])c1
inactive: [1]; at 1.2 µM 5% | [1]; at 3.7 µM 19% | [1]; at 11.0 µM 38% | [2]; at 1.2 µM -2% | [2]; at 3.7 µM 4% | [2]; at 11.0 µM 16% | [2]; at 33.0 µM 50% | [3]; at 1.2 µM 7% | [3]; at 3.7 µM 16% | [3]; at 11.0 µM 48% | [4]; at 1.2 µM 8% | [4]; at 3.7 µM 15% | [4]; [16] 54% | [4]; at 11.0 µM 33% | [4]; at 33.0 µM 68% | [4]; at 50.0 µM 69.5% | [5]; at 1.2 µM -5% | [5]; at 3.7 µM 2% | [5]; [16] 57% | [5]; at 11.0 µM 26% | [5]; at 33.0 µM 66% | [6]; [16] -8% | [7]; at 1.2 µM -11% | [7]; at 3.7 µM 0% | [7]; at 11.0 µM -9% | [7]; at 33.0 µM -5% | [8]; [16] 37% | [9]; at 1.2 µM -3% | [9]; at 3.7 µM -3% | [9]; [16] 26% | [9]; at 11.0 µM 2% | [10]; at 1.2 µM -15% | [10]; at 3.7 µM -6% | [10]; at 11.0 µM 21% | [11]; at 1.2 µM -14% | [11]; at 3.7 µM -8% | [11]; at 11.0 µM -1% | [11]; at 33.0 µM 66% | [12]; at 1.2 µM 0% | [12]; at 3.7 µM 14% | [12]; at 11.0 µM 46% | [13]; [16] 35% | [13]; at 50.0 µM 44.7% | [14]; at 1.2 µM -18% | [14]; at 3.7 µM -14% | [14]; at 11.0 µM 19% | [14]; at 33.0 µM 53%
active: [1]; at 33.0 µM 77% | [1]; at 100.0 µM 86% | [2]; at 100.0 µM 83% | [3]; at 33.0 µM 90% | [3]; at 100.0 µM 87% | [4]; [17] 90% | [4]; at 100.0 µM 86% | [5]; [17] 94% | [5]; at 50.0 µM 78.7% | [5]; at 100.0 µM 86% | [6]; [17] 95% | [7]; at 100.0 µM 72% | [8]; [17] 86% | [9]; at 33.0 µM 84% | [9]; [17] 94% | [9]; at 100.0 µM 87% | [10]; at 33.0 µM 82% | [10]; at 100.0 µM 85% | [11]; at 100.0 µM 87% | [12]; at 33.0 µM 91% | [12]; at 100.0 µM 86% | [13]; [17] 80% | [14]; at 100.0 µM 83%

CC(=O)c1ccc(NCN2C(=O)c3ccccc3C2=O)cc1
active: [1]; at 33.0 µM 84% | [1]; at 100.0 µM 92% | [2]; at 100.0 µM 89% | [3]; at 33.0 µM 70% | [3]; at 100.0 µM 90% | [4]; at 33.0 µM 85% | [4]; [17] 99% | [4]; at 50.0 µM 82.7% | [4]; at 100.0 µM 89% | [5]; at 33.0 µM 81% | [5]; [17] 99% | [5]; at 50.0 µM 84.5% | [5]; at 100.0 µM 91% | [15]; at 100.0 µM 93% | [9]; at 33.0 µM 79% | [9]; at 100.0 µM 91% | [10]; at 100.0 µM 89% | [12]; at 33.0 µM 73% | [12]; at 100.0 µM 86% | [13]; [17] 99% | [13]; at 50.0 µM 85.8% | [14]; at 33.0 µM 90% | [14]; at 100.0 µM 92%
inactive: [1]; at 1.2 µM -31% | [1]; at 3.7 µM -8% | [1]; at 11.0 µM 28% | [2]; at 1.2 µM -51% | [2]; at 3.7 µM -41% | [2]; at 11.0 µM -36% | [2]; at 33.0 µM 66% | [3]; at 1.2 µM -17% | [3]; at 3.7 µM -32% | [3]; at 11.0 µM 6% | [4]; at 1.2 µM -20% | [4]; at 3.7 µM -12% | [4]; [16] 42% | [4]; at 11.0 µM 55% | [5]; at 1.2 µM -8% | [5]; at 3.7 µM -30% | [5]; [16] 51% | [5]; at 11.0 µM 16% | [15]; at 1.2 µM -50% | [15]; at 3.7 µM -39% | [15]; at 11.0 µM -19% | [15]; at 33.0 µM 66% | [8]; [16] 48% | [8]; [17] 35% | [9]; at 1.2 µM -15% | [9]; at 3.7 µM -2% | [9]; [16] 34% | [9]; at 11.0 µM 22% | [9]; [17] 42% | [10]; at 1.2 µM -49% | [10]; at 3.7 µM -36% | [10]; at 11.0 µM -15% | [10]; at 33.0 µM 64% | [12]; at 1.2 µM -25% | [12]; at 3.7 µM -28% | [12]; at 11.0 µM -13% | [13]; [16] 36% | [14]; at 1.2 µM -36% | [14]; at 3.7 µM -21% | [14]; at 11.0 µM 47%

From PubChem BioAssay (NCI)
